PubChem BioAssay AID651640 (Broad Institute, 2012)
In all, about 350,000 compounds went through this assay and about 6,000 (1.7%) were called active. About 5% were inconclusive and are not listed. Many of the other results were omitted from the sample, so actives are more common in it than they were. Unmarked numbers belong to inactive results. No stated cut-off is given here; in the data, active means CPE inhibition above about 20% (passing the limit was not always enough); inconclusive means no clear call, values can overlap the other calls; tested in BHK-21 cells.

Test: protection of cells from dengue 2 killing – plate reader, single concentration, primary screen (AID 651640);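 further: 0% = median of neutral control wells and 100% = median of positive control wells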
Conditions: DENV2-infected cells, cytopathic effect rescue, at 9.99 µM, hits give high values

Compared with COCC(=O)N1[C@H](C(=O)N2CCN(C)CC2)[C@@H](CO)[C@@H]2Cn3c(ccc(C4=CCCC4)c3=O)[C@@H]21, CN(C)CC(=O)N1[C@H](C(=O)NC2CCC2)[C@@H](CO)[C@@H]2Cn3c(ccc(-c4ccc(F)cc4)c3=O)[C@@H]21 is higher in CPE inhibition: -7.88% for the first, 2.93% for the second.

First: COc1cccc(S(=O)(=O)N2CC3(CCN(C)CC3)c3c(n(C)c4cc(OC)ccc34)[C@H]2CO)c1
Second: COc1ccc2c3c(n(C)c2c1)[C@@H](CO)N(C(=O)Nc1ccc(F)cc1)CC31CN(C(=O)NC(C)C)C1
The CPE inhibition of the first is higher: 3.74% for the first, -3.42% for the second.

Compared with CC(=O)C1=C(C)N(Cc2ccccc2)C(=S)NC1c1cccc(Br)c1 (stereo unspecified), Cc1c(C(=O)NCCCc2ccccc2)cccc1[N+](=O)[O-] is higher in CPE inhibition: -5.19% for the first, 4.47% for the second.

First: C[C@@H]1CCCCO[C@@H](CN(C)S(=O)(=O)c2cccs2)[C@@H](C)CN([C@@H](C)CO)C(=O)c2cc(NS(=O)(=O)c3ccc(F)cc3)ccc2O1
Second: C[C@@H]1CN([C@H](C)CO)C(=O)c2cc(NC(=O)Nc3ccc(F)cc3)ccc2O[C@@H](C)CCCCO[C@H]1CN(C)Cc1ccc(Cl)c(Cl)c1
The CPE inhibition of the first is lower: -8.5% for the first, -2.33% for the second.

Compared with C[C@@H]1CN([C@H](C)CO)C(=O)c2cccc(NC(=O)c3cnccn3)c2O[C@@H]1CN(C)Cc1ccncc1, C[C@H]1CN([C@@H](C)CO)C(=O)c2cccc(NC(=O)c3cnccn3)c2O[C@@H]1CN(C)Cc1ccc(Oc2ccccc2)cc1 is lower in CPE inhibition: 5.84% for the first, 2.15% for the second.

Compared with CC(C)NC(=O)N(C)C[C@@H]1Oc2c(NC(=O)c3cnccn3)cccc2C(=O)N([C@@H](C)CO)C[C@@H]1C, COc1ccc(S(=O)(=O)Nc2cccc3c2O[C@H](CN(C)C(=O)NC(C)C)[C@H](C)CN([C@H](C)CO)C3=O)cc1 is higher in CPE inhibition: -11.9% for the first, -8.19% for the second.

Compared with C[C@@H]1CN([C@@H](C)CO)C(=O)c2cccc(NC(=O)Nc3ccc(F)cc3)c2O[C@H]1CN(C)C(=O)Nc1ccc(F)cc1, COc1ccc(CN(C)C[C@H]2OCCCC[C@H](C)Oc3ccc(NC(=O)c4ccccc4)cc3C(=O)N([C@@H](C)CO)C[C@@H]2C)cc1 is lower in CPE inhibition: 14.7% for the first, 10.3% for the second.

First: CC(=O)N[C@H]1CC[C@H](CCNC(=O)C2CC2)O[C@H]1CO
Second: CNC(=O)C[C@@H]1CC[C@H]2[C@H](COc3ccc(NC(=O)C4CC4)cc3C(=O)N2C)O1
The CPE inhibition of the first is lower: -5.24% for the first, -4.01% for the second.

Going from O=C(c1cccc(F)c1)N1C[C@H]2[C@@H](c3ccccc31)[C@@H](CO)N2C(=O)Cc1ccccc1 to O=C(N[C@@H]1CC[C@@H](CCn2cc(-c3ccccn3)nn2)O[C@@H]1CO)c1ccccc1, the CPE inhibition rises from -5.94% to -2.85%.

Going from CO[C@@H]1CN(C)C(=O)c2ccc(NS(C)(=O)=O)cc2OC[C@@H](C)N(C(=O)CC2CC2)C[C@@H]1C to CCCNC(=O)Nc1ccc2c(c1)C(=O)N(C)C[C@@H](OC)[C@H](C)CN(CCC)[C@@H](C)CO2, the CPE inhibition rises from -2.7% to 3.79%.

First: Cc1nn(Cc2ccccc2)c(C)c1C(=O)NCCN1C(=O)S/C(=C\c2ccc(F)cc2)C1=O
Second: Cc1c(CCC(=O)O)c(=O)oc2c(C)c(OCc3ccccc3Cl)ccc12
The CPE inhibition of the first is higher: -3.31% for the first, -5.66% for the second.

First: O=C(C[C@@H]1CC[C@@H](NS(=O)(=O)c2ccccc2)[C@H](CO)O1)NCc1ccc(Cl)c(Cl)c1
Second: O=S(=O)(NCC[C@H]1CC[C@@H](NS(=O)(=O)c2ccccc2Cl)[C@@H](CO)O1)c1ccc(Cl)cc1
The CPE inhibition of the first is higher: 3.78% for the first, -9.23% for the second.

Compared with Cc1c(C)n2c(SCC(=O)N3CCCC3)nnc2[nH]c1=O, CCc1ccc(C(=O)CSc2nnc(C)c(=O)[nH]2)cc1 is lower in CPE inhibition: 13.9% for the first, -2.63% for the second.

Compared with CC=Cc1ccc2n(c1=O)C[C@@H]1[C@@H](CO)[C@H](C(=O)N3CCCCC3)[C@H]2N1C(=O)C1CCC1 (mixture of isomers), O=C(COc1ccccc1)Nc1ccc(C(=O)N2CCCC2)cc1 is lower in CPE inhibition: 1.43% for the first, -2.25% for the second.

Going from COc1ccc(OC)c(Cc2nnc(CCC(=O)NC3CCCC3)o2)c1 to Cc1ccccc1CN(C)C[C@H]1OCc2cn(nn2)CCCC(=O)N([C@@H](C)CO)C[C@H]1C, the CPE inhibition falls from -7.33% to -8.88%.

Going from C[C@H]1CN([C@@H](C)CO)C(=O)c2cc(C#CCN(C)C)cnc2O[C@H]1CN(C)C(=O)Cc1ccccc1 to C[C@@H]1CN([C@@H](C)CO)S(=O)(=O)c2ccc(C3=CCCCC3)cc2O[C@@H]1CN(C)Cc1cccc(C(=O)O)c1, the CPE inhibition rises from -2.97% to 0.212%.

First: Cc1[nH]c2ccccc2c1CC(=O)Nc1ccc(Nc2cccnc2)c(-c2cccc(Cl)c2)c1
Second: COc1ccc(-c2cn[nH]c2-c2ccc(OC)cc2)cc1
The CPE inhibition of the first is lower: -3.53% for the first, 4.92% for the second.

Going from O=C(Nc1ncccc1O)c1ccc(S(=O)(=O)N2CCCC2)cc1 to O=C(N/N=C/c1ccccn1)c1ccc(S(=O)(=O)N2CCCCCC2)cc1, the CPE inhibition rises from -6.91% to 0.844%.

First: COc1ccc(N2CCN(C(=O)c3cccs3)CC2)cc1
Second: Cc1cc(C)n(CCNS(=O)(=O)c2ccc(Cl)cc2)n1
The CPE inhibition of the first is lower: 5.45% for the first, 8.8% for the second.

For C[C@H]1CN([C@@H](C)CO)C(=O)c2cccc(NC(=O)c3cnccn3)c2O[C@H]1CN(C)C(=O)Nc1ccccc1, the CPE inhibition was 28.3% (active).
In the case of C[C@H](CO)N1C[C@H](C)[C@H](CN(C)C(=O)Nc2ccc(F)cc2)Oc2c(NC(=O)c3cnccn3)cccc2C1=O, the CPE inhibition is reported as 29.3% (active).
For Cc1c(C(=O)NCCN2C(=O)S/C(=C\c3cccs3)C2=O)cccc1[N+](=O)[O-], the CPE inhibition was 27% (active).
For Cc1nnc(SCC(=O)N2CCOCC2)[nH]c1=O, the CPE inhibition was 58.6% (active).
With COc1ccc2c(C)c(CCC(=O)NC3CC3)c(=O)oc2c1C the CPE inhibition was 63.2% (active).
With O=C(Nc1ncccc1O)c1ccc(S(=O)(=O)N2CCCCCC2)cc1 the CPE inhibition was 71.9% (active).
With O=C(COc1ccccc1)Nc1ccc(N2CCN(C(=O)c3cccs3)CC2)cc1 the CPE inhibition was 21.9% (active).
For COc1ccc2cc(-c3[nH]ncc3CNCCn3nc(C)cc3C)ccc2c1, the CPE inhibition was 22.2% (active).
